# Screens: PubChem, National Center for Advancing Translational Sciences (NCATS)
# Rows were chosen to be rich in hits. Some 8.3% of all compounds tested hit in one or more screens of this group.
# VP16 counter: VP16 counterscreen qHTS for inhibitors of ROR gamma transcriptional activity; Drosophila S2 Gal4-VP16 UAS-luciferase, luminescence, 20 h; Potency, µM (top dose mostly 53.6 µM), for inactives: at the highest dose activity, negative = inhibition, actives largely listed as inhibitors; 310,000 compounds, 3.5% hits;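 also: Gal4-VP16 expression switched on by copper sulfate through the metallothionein promoter; potency is read from the fitted curve at half-maximal effect; % is scaled to controls: 0 for no effect and ±100 for the full control effect; nearly all actives have a fitted effect of over 50% in size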
# Giardia kill: Small Molecules that selectively kill Giardia lamblia: qHTS. Giardia lamblia trophozoite viability. activity change, % at 7.66 µM, hits read low. AID 540267, 2011. 340,000 compounds, 0.15% hits; in the data active = activity change below about -80%; inconclusive = between about -30% and that limit;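 also: parasites exposed to compound for two days anaerobically before the ATP read; % is scaled to controls: 0 for no effect and ±100 for the full control effect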
#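 Luminescence from cellular ATP indicates surviving trophozoites (100 cells/well) following 48 hrs anaerobic compound treatment at 37 deg C; signal develops 15-30 min at room temperature.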
# RORg inh: qHTS for inhibitors of ROR gamma transcriptional activity. Nuclear receptor ROR-gamma (Mus musculus), P51450. Drosophila S2 Gal4-RORgamma UAS-luciferase reporter, 20 h. Potency, µM (top dose mostly 53.6 µM), inactives show top-dose activity change, negative = inhibition, hits mostly inhibitors. 310,000 compounds, 5.4% hits; also: potency is read from the fitted curve at half-maximal effect; % is scaled to controls: 0 for no effect and ±100 for the full control effect; nearly all actives have a fitted effect of over 60% in size
# Target sequence (P51450 whole entry, looked up, the tested form may be a part): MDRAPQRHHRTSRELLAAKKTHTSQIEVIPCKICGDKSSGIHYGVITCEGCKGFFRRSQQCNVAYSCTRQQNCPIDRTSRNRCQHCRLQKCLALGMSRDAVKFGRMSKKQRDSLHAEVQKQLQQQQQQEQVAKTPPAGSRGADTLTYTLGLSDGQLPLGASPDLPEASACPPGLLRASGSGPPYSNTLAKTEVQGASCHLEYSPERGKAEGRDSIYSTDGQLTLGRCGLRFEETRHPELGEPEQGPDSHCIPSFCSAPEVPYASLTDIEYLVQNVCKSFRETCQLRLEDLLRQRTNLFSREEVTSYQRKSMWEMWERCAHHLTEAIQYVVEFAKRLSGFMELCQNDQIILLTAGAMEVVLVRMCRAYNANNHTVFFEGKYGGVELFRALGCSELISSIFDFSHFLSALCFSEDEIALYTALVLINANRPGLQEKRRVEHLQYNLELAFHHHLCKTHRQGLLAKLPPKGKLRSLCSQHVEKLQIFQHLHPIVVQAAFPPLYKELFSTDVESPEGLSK
#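 Read-out: Photinus luciferase luminescence; inhibitors lower reporter signal. Insect Schneider cells with Gal4-ROR gamma fusion under metallothionein promoter, UAS reporter; 700 uM final copper sulfate induction, 20 hr, ambient temperature.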
# MCF10A rereplic: A quantitative high throughput screen for small molecules that induce DNA re-replication in MCF 10a normal breast cells | 350,000 compounds, 2.9% hits | MCF 10A DNA re-replication, Hoechst nuclear intensity, 48 h | Potency, µM (highest dose often 46.1 µM), inactives show at the top dose activity, positive = re-replication, usual class: activators; also: potency is read from the fitted curve at half-maximal effect; % of control where 0% means no effect; nearly all actives have a fitted effect of over 50% in size
# Chronic BCR inh: qHTS Assay to Find Inhibitors of Chronic Active B-Cell Receptor Signaling. ABC-DLBCL IkBa-CBG/CBR reporter, luminescence ratio, 4 h. Potency, µM (highest dose often 46.1 µM), for the others: at the highest dose activity change, negative = inhibition, most hits filed as inhibitors. 340,000 compounds, 0.05% hits; active = well fitted inhibition curve with a large enough effect in the signal ratio, with a control signal flat, not every such curve was filed as active; inconclusive = small, poorly fitted or top-dose-only effect, or effect the other way, or a change in a side signal; the % refers to the signal ratio;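 also: potency is read from the fitted curve at half-maximal effect; plate controls were basal doxycycline-induced cells for no effect and cells given 10 µM MG132 for full effect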
#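 Concentration-response series (up to 46 uM) were applied to TMD8 dual-reporter cells for 4 h at 37C with doxycycline. Green/red ratio, after filter-overlap correction, defined %Activity; red signal alone was normalised to basal cells and zero luminescence.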
# SW480 rereplic: A quantitative high throughput screen for small molecules that induce DNA re-replication in SW480 colon adenocarcinoma cells; SW480 DNA re-replication, Hoechst DNA content imaging, 48 h; Potency, µM (highest dose often 46.1 µM), inactives show at the top dose re-replication activation, usual class: activators; AID 624297, 2012; 340,000 compounds, 1.8% hits; also: potency is read from the fitted curve at half-maximal effect; % of control where 0% means no effect; nearly all actives have a fitted effect of over 55% in size
#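 Per well, 250 cells were exposed to pinned compound for 48 hr. Nuclear DNA was visualised with Hoechst (40 min, 37 C) and total object intensity recorded by fluorescence scanning.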
# Starred values were filed as active, the others as inactive; ? = inconclusive; nt = not tested or not shown; [ ] = remark or other dose. Unless noted, calls follow the shape of the dose curve; as a rule, active = well fitted curve in the direction sought with a large enough effect; inconclusive = small, poorly fitted or top-dose-only effect, or another doubt; inactive = no such curve, though single readings can be large; an effect the other way counts as inactive or inconclusive.
SMILES,VP16 counter,Giardia kill,RORg inh,MCF10A rereplic,Chronic BCR inh,SW480 rereplic
CC(=O)Nc1ccc(C(=O)n2cnc3cc(C)c(C)cc32)cc1,-5%,2,19%,14%,-9%,-1%
C[C@H](CO)N1C[C@H](C)[C@@H](CN(C)S(=O)(=O)c2cn(C)cn2)Oc2c(NS(=O)(=O)c3ccccc3)cccc2C1=O,nt,-4,nt,5%,3%,-4%
CCc1ccccc1NC(=O)N1CCCc2ccccc21,-8%,-5,15%,-3%,-2%,-2%
COCCCNC(=O)CN1C(=O)COc2ccc(S(=O)(=O)N3CC(C)CC(C)C3)cc21 (stereo not drawn),0%,-1,-25%,6%,1%,-2%
CCCCC[C@@H](/C=C/C1C(=O)C=C[C@H]1C/C=C\CCCC(=O)OC)OC(C)=O (stereo partly drawn),nt,15,nt,18µM*,nt,-22%[9.22 µM]
Cc1nc(C)c(C(=O)Nc2cccc(F)c2)s1,-20%,21,11%,1%,5%,-6%
CCS(=O)(=O)N1CCCC(C(=O)NC2CCCCC2)C1 (stereo not drawn),-18%,-22,17%,1%,-10%,-4%
O=C(Nc1ncc(Cc2ccccc2Cl)s1)c1ccc(-c2cccc([N+](=O)[O-])c2)o1,?,-4,5µM*,0%,?,-14%
COCCn1c(SCC(=O)N(C)C2CCS(=O)(=O)C2)nc2ccccc2c1=O (stereo not drawn),-9%[10 µM],-28,2%,-7%,13%,-14%
Cn1c2ccccc2c2n[nH]c(=S)nc21,?,-13,-1%[1.91 µM],?,-1%,0%
COc1ccc(/C=C2\NC(=S)N(CC3CCCO3)C2=O)c(OC)c1 (stereo not drawn),?,10,16µM*,?,?,-6%
C=CCN1C(=O)c2ccc(C(=O)NCCOc3ccccc3F)cc2C1=O,nt,-11,nt,-4%,12%,-5%
C=CCC1NS(=O)(=O)OCC1NC(=O)OCC(Cl)(Cl)Cl (stereo not drawn),13%,0,4%,8%,-1%,-7%
CCOC(=O)[C@H]1[C@H]2COc3ccccc3[C@@H]2N2C(=O)[C@@H](C)NC(=O)[C@@]12C,nt,-1,nt,-9%,4%,9%
N#Cc1ccccc1-c1ccc2ncnc(NCc3cccs3)c2c1,-12%,nt,?,nt,nt,nt
Cc1ccc(/C=N/NC(=O)c2ccncc2)s1,?,-5,7.1µM*,-5%,?,-8%
O=C(NCCOc1ccccc1Cl)C(=O)c1c[nH]c2ccccc12,3%,-3,37%,?,?,-5%
O=C(O)c1ccc(S(=O)(=O)N2CCN(c3ccccn3)CC2)cc1,-3%,-19,-13%,-1%,-4%,1%
C=CCN1C(=O)/C(=C/c2ccc(O)c(OC)c2)S/C1=N/c1nccs1,-10%,5,13%,18µM*,?,?
Cc1ccc(-c2csc3ncnc(SCC(N)=O)c23)cc1,-21%[10 µM],9,1.6µM*,0%,?,-8%
O=C(CCc1ccccc1)Nc1ccc2c(c1)OCCO2,-23%,-8,-15%,-3%,?,-1%
O=c1cc(-c2cccc(F)c2)[nH]c2ccccc12,-3%[96.6 µM],-2,24%[96.6 µM],1.3µM*,21µM*,1.3µM*
CCCSCCCNC(=O)c1ccccc1NC(=O)C1=CSCCO1,-1%,-13,2%,4%,4%,-3%
C=C(C)C(=O)OC1(C(F)(F)F)Oc2cc(C)ccc2NC1=O (stereo not drawn),?,5,14µM*,16µM*,?,?
CCCC1=NN(C(=O)Cc2ccc([N+](=O)[O-])cc2)C(O)(C(F)(F)F)C1 (stereo not drawn),?,0,20µM*,-22%,3%,3%
SMILES,VP16 counter,Giardia kill,RORg inh,MCF10A rereplic,Chronic BCR inh,SW480 rereplic
Cc1ccc(-c2csc3ncnc(SCc4ccc(C(=O)O)cc4)c23)cc1,4.5µM*,-22,2.8µM*,?,?,1%
Cc1cc(N2CCCC2)ccc1/C=C1/C(=O)N(C)C(=S)N1C,-27%,5,-3%,3%,5%,15µM*
Cc1ccccc1NC(=O)CSc1cn[nH]n1,-3%,-8,-4%,?,2%,-5%
CCOc1cc2c3c(c1)C1(C(=O)N3C(C)(C)CC2C)C(C#N)=C(N)N2C(=C1C#N)Nc1ccccc12 (stereo not drawn),12%,-1,?,16µM*,-1%,2%
CC(C)c1ccc(NC(=S)N2CCCC(c3ccc(F)cc3)=N2)cc1,-12%,-23,11µM*,15%,?,-2%
COC(=O)Nc1ccc(S(=O)(=O)N2CCCc3ccccc32)cc1,-7%,-1,-19%,8.2µM*,?,1.6µM*
O=C(CCc1nnc(CCCCc2ccccc2)o1)N1CCCC(O)C1 (stereo not drawn),13%,-26,7%,-3%,1%,-1%
O=C(NNC(=O)c1cccc([N+](=O)[O-])c1)c1ccncc1,7%,-8,1%,-41%,?,-2%
Cc1ccc2[nH]c(-c3cccc(F)c3)cc(=O)c2c1,1%[96.6 µM],0,29%[96.6 µM],1.2µM*,?,0.82µM*
COCCCn1c(=S)[nH]c2ncccc2c1=O,-25%,0,11µM*,1%,4%,-25%
Cc1ccc(N=c2ssnc2Cl)cc1,?,-16,13µM*,?,1%,?
CC(=O)c1ccccc1OCCCOc1cccc2cccnc12,nt,20,nt,3%,nt,-2%
Cc1ccc(N2CC(C(=O)N/N=C/c3c(F)cccc3Cl)CC2=O)cc1 (stereo not drawn),-3%,-3,-2%,12%,-3%,2%
COc1ccccc1N(CC(=O)NCC1CCCO1)C(=O)CNS(=O)(=O)c1ccc(C)cc1 (stereo not drawn),-6%,-3,24%,2%,8%,-9%
S=C(NCc1ccccc1)NC1CCCCC1,18µM*,10,4µM*,-1%,-7%,-3%
O=C(NCCN1C(=O)S/C(=C\c2ccc(Cl)cc2Cl)C1=O)C1=COCCO1,nt,-6,nt,13µM*,-2%,?
